FLuc counter: qHTS profiling assay for firefly luciferase inhibitor/activator using purifed enzyme and Km concentrations of substrates (counterscreen for miR-21 project); Luciferin 4-monooxygenase (Photinus pyralis), P08659; purified FLuc, Km substrates, luminescence inhibition; Potency, µM (titrated, usually from 57.5 µM), inactives show at the highest dose activity change, negative = inhibition, most hits filed as inhibitors; hit rate 6.9% among 360,000;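 further: plate controls were vehicle for no effect and reference inhibitor for full effect; nearly all actives have a fitted effect of over 55% in size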
Target sequence (P08659 whole entry, looked up): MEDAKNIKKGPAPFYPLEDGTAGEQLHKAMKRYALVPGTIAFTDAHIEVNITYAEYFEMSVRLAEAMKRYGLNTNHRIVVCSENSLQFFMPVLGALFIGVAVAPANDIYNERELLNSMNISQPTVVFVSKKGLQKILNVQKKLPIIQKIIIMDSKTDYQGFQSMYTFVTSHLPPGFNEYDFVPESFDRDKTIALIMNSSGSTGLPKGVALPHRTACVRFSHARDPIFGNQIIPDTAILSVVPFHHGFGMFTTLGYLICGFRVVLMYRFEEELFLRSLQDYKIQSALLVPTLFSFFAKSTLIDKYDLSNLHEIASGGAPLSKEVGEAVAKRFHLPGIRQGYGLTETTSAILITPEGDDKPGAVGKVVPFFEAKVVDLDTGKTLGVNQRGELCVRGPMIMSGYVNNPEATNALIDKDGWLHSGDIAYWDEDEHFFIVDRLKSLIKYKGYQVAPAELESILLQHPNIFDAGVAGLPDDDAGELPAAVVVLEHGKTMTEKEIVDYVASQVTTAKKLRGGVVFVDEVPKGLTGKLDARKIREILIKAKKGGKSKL
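Biochemical qHTS of compounds, final roughly 60 µM downward over six points, against 10 nM purified firefly luciferase using Km concentrations of substrates (10 uM D-luciferin, 10 uM ATP) in Tris acetate pH 7.5 buffer; luminescence output.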
Rab9 promoter act: qHTS Assay for Rab9 Promoter Activators; Huh7 Rab9 promoter-luciferase reporter, luminescence, 24 h; Potency, µM (titrated, usually from 9.22 µM), for the others: top-dose activation, negative = inhibition, actives largely listed as activators; hit rate 2.8% among 320,000; further: % of control where 0% means no effect; nearly all actives have a fitted effect of over 60% in size
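Cells were plated at 1500 per well in reduced-serum medium with 10% FBS and left 2 h. Compound in DMSO was then added for 24 h at 37 °C. Reporter signal was read by luminescence after 10 min with luciferase detection reagent.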
NPC1 prom act: qHTS Assay for NPC1 Promoter Activators | Huh7 NPC1 promoter luciferase reporter, 24 h | Potency, µM (series often up to 9.22 µM), inactives show at the top dose activation, hits mostly activators | hit rate 2.4% among 320,000 | AID 485313, 2010; further: % of control where 0% means no effect; nearly all actives have a fitted effect of over 60% in size
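Huh7 reporter cells (NPC1 promoter driving luciferase) are dosed with compound for 24 h at 37 °C, 5% CO2; luciferase detection reagent is then added and luminescence measured after 10 min at ambient temperature.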
ELG1 genotox: qHTS screen for small molecules that induce genotoxicity in human embryonic kidney (HEK293T) cells expressing luciferase-tagged ELG1 | AID 504466, 2011 | Potency, µM (top dose mostly 46 µM), inactives show at the top dose activity change, positive = activation, most hits filed as activators | hit rate 1.3% among 330,000 | HEK293T ELG1-luciferase reporter, luminescence, 16 h; further: % of control where 0% means no effect; nearly all actives have a fitted effect of over 60% in size
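Luminescence read-out: rising ELG1-luciferase signal, reflecting elevated ELG1 protein under genetic stress, flags genotoxic compounds. Cells were treated for 16 hr at 37 °C before ONE-Glo detection.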
ELG1 DNA repair: qHTS screen for small molecules that inhibit ELG1-dependent DNA repair in human embryonic kidney (HEK293T) cells expressing luciferase-tagged ELG1; HEK293T ELG1-luciferase reporter, luminescence, 16 h; DNA damage induced by 5-fluorouridine; Potency, µM (top dose mostly 46.1 µM), for the others: top-dose activity change, negative = inhibition, actives largely listed as inhibitors; hit rate 2.3% among 330,000; AID 504467, 2011; further: on the % scale 0 is the no-effect control and ±100 the full control effect; nearly all actives have a fitted effect of over 55% in size
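DMSO vehicle served as the neutral condition. Each well held 2,000 cells given 5-fluorouridine plus compound; after 16 hr at 37 °C/5% CO2, ONE-Glo was added and luciferase measured 30 min later.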
SMN2 splice enh: qHTS Assay for Enhancers of SMN2 Splice Variant Expression | AID 1458, 2008 | Potency, µM (series often up to 46.1 µM), for inactives: at the highest dose activity change, positive = activation, actives largely listed as activators | hit rate 2.8% among 210,000 | HEK293 SMN2-luciferase splicing reporter, luminescence, 30-36 h; further: % of control where 0% means no effect; nearly all actives have a fitted effect of over 55% in size
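HEK293 cells carry an SMN2 minigene-luciferase reporter in which exon 7 inclusion puts luciferase in frame. Cells were seeded at 2000 cells/well, attached for 10-12 hours, then exposed to compounds for 30-36 hours at 37C before ONE-Glo luminescence.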
* hit, by the source's call; ? = inconclusive; · = not tested or not shown; [ ] = dose if it differs, or a comment. Hits are enriched below; roughly 9.3% of the tested compounds scored in any of these assays. The call rests on the fitted dose curve; in most records, active means well fitted curve in the direction sought with a large enough effect; inconclusive means small, poorly fitted or top-dose-only effect, or another doubt; inactive means no such curve, though single readings can be large; an effect the other way counts as inactive or inconclusive. Potency means the concentration at half of the fitted maximal effect.

SMILES	FLuc counter	Rab9 promoter act	NPC1 prom act	ELG1 genotox	ELG1 DNA repair	SMN2 splice enh
c1ccc2c(C3=NNC(=NC4CCCCC4)SC3)c[nH]c2c1	?	15.3%	-1.3%	0.4%	?	20µM*
O=C(COc1ccccc1)Nc1nnc(-c2ccc(F)cc2)o1	-0.4%	-3.1%	-3.2%	-9.0%	0.0%	·
Cc1ccc2c(c1)COc1c3ccc(C(=O)NCC4CC4)cc3nn1-2	5.36µM*	?	1.26µM*	9.3%	?	·
COc1ccc(COc2ccccc2C(=O)NCc2ccccc2)cc1F	-1.3%	-11.5%	0.3%	-7.0%	25.9µM*	-49.8%
COc1ccccc1OCCCCn1ncc2ccc(OC)c(OC)c2c1=O	5.8%	-6.5%	-8.3%	-7.4%	-0.2%	·
CCOc1ccc(C(=O)NCc2cccs2)cc1	-2.5%	?	16.3%	2.7%	4.7%	14.5%
O=C(c1ccco1)N1CCN(c2ncnc3c2oc2ccccc23)CC1	23.9µM*	1.9%	-1.7%	?	?	4.0%
Cc1c(C(=O)Nc2ccc3c(c2)OCCO3)sc2nc(-c3ccccc3)cn12	-17.3%	-9.4%	-6.9%	-11.0%	13µM*	-117.2%
O=S(=O)(CC(CN1CCCC1)N1CCCC1)c1ccc2ccccc2c1 (configuration not stated)	3.6%	-22.6%	-25.0%	-10.9%	11.6µM*	22.2%
CCc1nc(SCC(=O)N2CCC(C)CC2)c2c(=O)n(C)c(=O)n(C)c2n1	-2.3%	-2.7%	-3.2%	-5.0%	20.6µM*	-12.6%
CCC(=O)Nc1ccc(NC(=O)c2ccco2)c(OC)c1	1.7%[2.3 µM]	?	23.7%	?	?	40.0%
Cc1ccc(CNc2nc3ccccc3s2)s1	0.338µM*	0.355µM*	0.355µM*	?	?	1.26µM*
O=C(Nc1ccc(Cl)cc1)c1cc2c(Cl)nc3ccccc3c2s1	-3.4%	·	·	·	·	-1.7%
CCOC(=O)c1c(NC(=O)CCN2CCOCC2)sc2c1CC(C)(C)OC2	6.1%	-8.0%	-4.2%	1.2%	?	?
CCCCOc1cccc(C2c3c(-c4cc(C)ccc4O)n[nH]c3C(=O)N2CCOC)c1 (configuration not stated)	3.9%	·	·	·	·	18.9%
Cc1nnc(NC(=O)c2ccc3c(c2)NC(=O)CS3)s1	-4.9%	1.3%	-1.2%	-0.9%	5.3%	·
O=C(Nc1ccccc1)c1cnc2ccccc2n1	12µM*	6.7%	18.5%	?	?	?
O=C(O)C1Oc2cc3ccccc3cc2O1	-6.6%	-0.2%	1.9%	-3.1%	1.0%	·
CCOC(=O)c1c(C)[nH]c(C(=O)COC(=O)c2[nH]c(C)c(C(C)=O)c2C)c1C	-1.8%	-16.1%	-7.0%	6.9%	?	-4.6%
COc1cc(OC)cc(-c2nc3ccccc3c(=O)n2OC(=O)c2ccc(C)c(C)c2)c1	1.8%	-2.4%	-7.6%	-8.8%	10.3µM*	4.5%[1.84 µM]
COc1cccc(OCc2cc(C(=O)N3CCC(c4ccncc4)CC3)no2)c1	-3.1%	-24.6%	-22.3%	2.8%	?	·
Cc1ccc(CNC(=O)C(CC(C)C)OC(=O)c2ccco2)cc1 (configuration not stated)	-0.5%	2.1%	1.6%	2.4%	?	·
CCC1CCCCN1CC(=O)Nc1ccc2c(c1)OCCO2 (configuration not stated)	23.9µM*	27.7%	22.1%	7.2%	?	·
O=C(O)c1ccccc1CSc1nc2ccccc2o1	10.7µM*	?	4.47µM*	?	?	?
Cc1cc(C(=O)CSc2nnc(C3CC3)n2C2CC2)c(C)n1C(C)C	12µM*	4.9%	5.7%	4.3%	?	·
SMILES	FLuc counter	Rab9 promoter act	NPC1 prom act	ELG1 genotox	ELG1 DNA repair	SMN2 splice enh
COc1ccc(S(=O)(=O)NCCS(=O)(=O)N2CCN(c3ccccc3)CC2)cc1OC	-0.6%	·	·	·	·	·
COc1ccc(Cl)cc1NC(=O)CSc1nc(N2CCOCC2)nc(N2CCOCC2)n1	0.3%	-0.1%	3.0%	-13.2%	25.9µM*	·
O=C(Cc1ccc(Br)cc1)NCc1ccccc1	-17.4%	-17.0%	-27.9%	?	?	·
Cc1ccnc(NC(=O)c2ccc(NC(=O)CC3SC(N4CCCC4)=NC3=O)cc2)c1 (configuration not stated)	-15.8%	21.9%	15.4%	8.4%	2.7%	·
COc1ccc(CCNC(=O)c2ccc3c(c2)OCO3)cc1	?	?	23.0%	14.6%	?	·
CC(C)C(=O)Nc1cccc(C(=O)OCC(=O)c2ccc(Cl)cc2Cl)c1	1.2µM*	1.8%	0.9%	-0.4%	-0.4%	-6.9%
O=C(O)C1CCN(C(=O)CSc2nc3cc(Cl)ccc3c(=O)n2Cc2ccccc2)CC1	5.6%	-0.1%	-2.2%	-6.2%	-7.0%	·
COc1ccc(C(OC(=O)c2ccco2)C(=O)NC2CCCC2)cc1 (configuration not stated)	0.9%	5.6%	-4.5%	3.3%	9.3%	·
CCn1cc(C(=O)OCC(=O)Nc2ccc(C(C)C)cc2)c(=O)c2ccc(C)nc21	?	3.8%	0.2%	-0.9%	-0.4%	0.3%
CCn1c(SCC(=O)NC(=O)Nc2ccc3c(c2)OCCO3)nnc1-c1cccs1	19µM*	7.6%	1.7%	12.9%	?	-9.0%
CCCCN(C(=O)c1cccs1)c1c(N)n(Cc2ccccc2)c(=O)[nH]c1=O	·	·	·	5.3%	2.9%	·
COc1ccc(C(=O)N2CCN(C(=O)COc3ccc(Br)cc3)CC2)cc1OC	16.9µM*	·	·	·	·	5.4%
Cc1cccc(OCCSc2nc(N)cc(N)n2)c1	?	21.3%	21.6%	8.3%	?	·
O=C(CSc1nnc(C2CC2)n1C1CC1)c1ccccc1F	-26.3%	-0.1%	-2.7%	3.2%	?	·
COc1cccc(C2C=C(c3ccc(OC)cc3OC)Nc3nnnn32)c1 (configuration not stated)	?	-17.8%	-8.9%	-15.0%	18.4µM*	-39.3%
N#Cc1ccccc1CSc1nc2ccc(NC(=O)c3ccccc3C(=O)O)cc2s1	?	2.4%	-4.5%	12.3%	?	·
O=C(CSC1=Nc2ccccc2N=C(c2ccc(F)cc2)C1)NCc1ccc(Cl)cc1	6.9%	·	·	·	·	·
COc1ccc(CCNC(=O)C(=O)NCC(c2ccc3c(c2)OCO3)N2CCOCC2)cc1 (configuration not stated)	-1.4%	·	·	·	·	·
Cc1ccc(-c2noc(CSc3nnc(C)n3-c3ccc(C)c(C)c3)n2)cc1	-12.4%	·	·	·	·	-16.9%
COc1ccc(C(=O)NCC(=O)OCC(=O)NCCC2=CCCCC2)cc1	4.5%	-6.2%	0.5%	-0.1%	9.3%	3.3%
O=C1/C(=C/c2ccc([N+](=O)[O-])cc2)Oc2cc(O)ccc21	4.78µM*	-4.0%	23.1%	0.2%	?	·

Assay outcomes: PubChem BioAssay, National Center for Advancing Translational Sciences (NCATS)
